Results published in PubChem BioAssay.
Several values for one entry are separate records, joined by “and”; a condition that tells them apart may be missing. Identical values can stand only once. Activity calls are given as the source filed them. The rule behind the calls is not given here. Where a SMILES comes first, the peptide text is derived from it.

Tested on: Botulinum neurotoxin type F light chain protease (Clostridium botulinum)
Assay: Botulinum neurotoxin type F light chain protease inhibition, multiplex microsphere flow cytometry, validation set (AID 588459)
Conditions: multiplex microsphere protease substrate cleavage assay, at 10 µM, hits give high values

Structure (SMILES)	inhibition
CC(C)CC(=O)OC1C(N2CCOCC2)c2c(ccc(/C=C/C(=O)N3CCOCC3)c2O)OC1(C)C (stereo not drawn)	0.5% (inactive)
NNC(=O)c1ccncc1	1.1% (inactive)
N=c1nc(N2CCCCC2)cc(N)n1O	-2.3% (inactive)
COc1ccc(/C=C/C(=O)c2cc3cccc(OC)c3oc2=O)cc1	2.3% (inactive)
Oc1[nH]c2ccccc2c1C1=NCCCC1	3.8% (inactive)
C=CC1=C(C(=O)O)N2C(=O)C(NC(=O)Cc3ccccc3)C2SC1 (stereo not drawn)	2.1% (inactive)
O=C1C(=O)c2ccccc2C(O)=C1c1ccccc1F	4.6% (inactive)
CC(C)C1Cc2[nH]c(=O)c(C(=O)O)cc2CO1 (stereo not drawn)	2.3% (inactive)
CC1CCc2cc(F)cc3c(=O)c(C(=O)O)cn1c23 (stereo not drawn)	3.2% (inactive)
CCN(CC)CCNC(=O)c1ccc(NC(C)=O)cc1	3.4% (inactive) and 3.6% (inactive)
COc1cc2c(cc1OC)/C(=C/c1ccc(Cl)cc1)C(=O)OC2	-0.2% (inactive)
COc1ccc(CCn2c(C)cc3c(c2=O)C(c2ccncc2)C(C#N)=C(N)O3)cc1OC (stereo not drawn)	-1.2% (inactive)
COc1ccc(/C=C\c2nc(=O)c3ccccc3o2)cc1	-0.6% (inactive)
CC(C)(C)OC(=O)N1CC(O)CC1C(=O)OCC(=O)c1ccc(Cl)cc1 (stereo not drawn)	-2.2% (inactive)
Fc1ccc(-c2cc(-c3ccccc3)nc(-n3cccn3)n2)cc1	-6.3% (inactive)
COc1cc2c(cc1OC)C(c1ccccc1)=NCC2	0.6% (inactive)
CC1(C)CC(CNCCC(c2ccc(F)cc2)c2ccco2)CCO1 (stereo not drawn)	0.9% (inactive)
CCC[C@@H]1C[C@@H](C(=O)N[C@H]([C@@H](C)O)[C@H]2O[C@H](SC)[C@H](O)[C@@H](O)C2O)N(C)C1 (stereo partly drawn)	3.2% (inactive)
COC(=O)CCC(=O)CN	0.5% (inactive)
O=C(NCC1CCCO1)c1ccc(OC2CCN(C(=O)C3CC3)CC2)cc1 (stereo not drawn)	0.8% (inactive)

Molecular target: Botulinum neurotoxin type A (Clostridium botulinum) (UniProt P0DPI0)
Assay: BoNT/A light chain protease inhibitors, biochemical, multiplex microsphere flow cytometry, validation set (AID 588460)
Conditions: at 10 µM, hits give high values

Botulinum neurotoxin type A (Clostridium botulinum), sequence (P0DPI0 whole entry, looked up): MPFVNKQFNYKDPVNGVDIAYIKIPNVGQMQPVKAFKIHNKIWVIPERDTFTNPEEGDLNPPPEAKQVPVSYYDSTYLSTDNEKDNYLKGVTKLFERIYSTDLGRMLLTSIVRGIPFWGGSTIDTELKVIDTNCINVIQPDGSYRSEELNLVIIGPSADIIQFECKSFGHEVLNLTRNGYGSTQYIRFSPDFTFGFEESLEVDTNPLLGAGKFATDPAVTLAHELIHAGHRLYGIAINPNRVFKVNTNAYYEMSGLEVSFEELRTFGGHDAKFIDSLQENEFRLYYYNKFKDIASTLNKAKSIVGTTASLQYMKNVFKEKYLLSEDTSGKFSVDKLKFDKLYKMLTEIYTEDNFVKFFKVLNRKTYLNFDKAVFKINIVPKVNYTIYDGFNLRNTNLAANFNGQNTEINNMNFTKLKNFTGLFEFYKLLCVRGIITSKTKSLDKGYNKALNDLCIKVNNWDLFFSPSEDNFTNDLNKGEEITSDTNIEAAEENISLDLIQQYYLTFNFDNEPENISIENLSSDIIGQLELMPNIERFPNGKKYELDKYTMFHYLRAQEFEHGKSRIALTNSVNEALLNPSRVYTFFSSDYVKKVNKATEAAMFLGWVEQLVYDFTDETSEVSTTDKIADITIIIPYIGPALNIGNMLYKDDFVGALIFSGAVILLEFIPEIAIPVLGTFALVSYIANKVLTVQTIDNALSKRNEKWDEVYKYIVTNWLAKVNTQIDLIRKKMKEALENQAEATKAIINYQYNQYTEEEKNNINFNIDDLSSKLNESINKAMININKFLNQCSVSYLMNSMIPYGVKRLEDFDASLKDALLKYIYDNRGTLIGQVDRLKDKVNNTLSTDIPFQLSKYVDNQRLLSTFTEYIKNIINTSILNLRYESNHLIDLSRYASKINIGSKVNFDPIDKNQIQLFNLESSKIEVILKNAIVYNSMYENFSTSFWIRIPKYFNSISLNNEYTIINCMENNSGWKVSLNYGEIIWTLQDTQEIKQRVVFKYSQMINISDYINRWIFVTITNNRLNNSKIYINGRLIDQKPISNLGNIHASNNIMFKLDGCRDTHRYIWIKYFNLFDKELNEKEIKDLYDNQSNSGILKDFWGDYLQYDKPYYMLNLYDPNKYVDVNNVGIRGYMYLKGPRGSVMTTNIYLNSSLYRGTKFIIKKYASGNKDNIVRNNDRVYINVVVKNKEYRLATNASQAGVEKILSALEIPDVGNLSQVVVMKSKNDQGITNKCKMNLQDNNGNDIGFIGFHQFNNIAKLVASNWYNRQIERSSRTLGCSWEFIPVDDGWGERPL

Structure (SMILES)	inhibition
O=C(O)CCn1cnc2ccccc2c1=O	0.3% (inactive)
Clc1ccc2c(c1)[C@H]1OCC[C@H]1[C@@H](c1ccco1)N2	-0.7% (inactive)
CC1CCN(CCOCCOc2ccccc2Br)CC1	0.3% (inactive)
O=C(/C=C/c1ccc(Cl)cc1)NCCc1ccccc1	0.4% (inactive)
Cc1[nH]nc(-c2ccc(O)cc2O)c1Oc1ccccc1	-0.4% (inactive)
Cc1nc(N)sc1C(=O)N/N=C/c1ccco1	0.1% (inactive)
Nc1cccc(C(=O)O)c1	-0.3% (inactive)
Cc1ccc2c(ccc(=S)n2C)c1	0.8% (inactive)
Cc1ccccc1C(=O)NCC(=O)O	2.7% (inactive)
COC(=O)C1=C(C)N(C)C(=S)NC1c1ccc(Cl)cc1 (stereo not drawn)	-0.5% (inactive)
Cc1ccc(N2C(=O)c3ccccc3C2=O)cc1C	0.5% (inactive)
CC(C)(C)NCC(O)c1cc(O)cc(O)c1 (stereo not drawn)	0.7% (inactive)
CCCCOc1ccc(OCCCN2CCOCC2)cc1	0.4% (inactive)
Cc1cc(-c2nn(-c3ccccc3F)cc2CN2CCCC(O)C2)c(C)s1 (stereo not drawn)	0.2% (inactive)
CC(=O)NC(CC(C)C)C(=O)NC(Cc1ccccc1)C(N)=O (stereo not drawn) (Ac-Leu-Phe-NH2; configuration not given here)	0.2% (inactive)
c1ccc(Cn2nnc3cnccc32)cc1	-0.8% (inactive)
O=C(/C=C/c1ccccc1)c1ccccc1	-0.6% (inactive)
COc1ccc(C(=O)c2oc3ccc(Br)cc3c2NC(C)=O)cc1	-1.1% (inactive)
N/C(=N\OC(=O)CCCOc1ccc(Cl)cc1Cl)c1ccccn1	-0.3% (inactive)
CC(C)CC(=O)OC1C(N2CCOCC2)c2c(ccc(/C=C/C(=O)N3CCOCC3)c2O)OC1(C)C (stereo not drawn)	-0.5% (inactive)
NNC(=O)c1ccncc1	-0.2% (inactive)
N=c1nc(N2CCCCC2)cc(N)n1O	-0.7% (inactive)
COc1ccc(/C=C/C(=O)c2cc3cccc(OC)c3oc2=O)cc1	2.8% (inactive)
Oc1[nH]c2ccccc2c1C1=NCCCC1	-0.1% (inactive)
C=CC1=C(C(=O)O)N2C(=O)C(NC(=O)Cc3ccccc3)C2SC1 (stereo not drawn)	0.1% (inactive)
O=C1C(=O)c2ccccc2C(O)=C1c1ccccc1F	0.5% (inactive)
CC(C)C1Cc2[nH]c(=O)c(C(=O)O)cc2CO1 (stereo not drawn)	-0.9% (inactive)
CC1CCc2cc(F)cc3c(=O)c(C(=O)O)cn1c23 (stereo not drawn)	1.8% (inactive)
